This passage reports growth results from PubChem BioAssay (NCI).

This is part of a sample that, as a whole, favours compounds with a hit. Of some 83,000 tested, about 20% had one in any assay.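 Results are percent growth after 48 hours of single-concentration exposure. 100 means growth as in untreated cells, lower positive values show inhibition; negative values down to -100 show cell death.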 Values without a mark were called inactive. Activity calls are given as the source filed them. How the source made its calls: active means growth percent below 10; inactive means the rest.

The assay relates to HL-60(TB) leukemia. Briefly: NCI-60 one-dose screen, 48 h (100 = growth as untreated, 0 = no growth, -100 = all killed). Particulars: 10 µM unless noted.
As to `O=c1[nH]c(=O)n(Cc2ccc(F)cc2)cc1F`, the growth is 88.7% [50 µM].

`Clc1nccc2c(-c3csc(-c4c[nH]c5ccccc45)n3)c[nH]c12`: the growth is 29.4%.

Consider `Cc1cc2nc3c4cccc(O)c4n(CCN(C)C)c3nc2cc1C`, for which the growth was 29.2%.

Take `CN(c1ccccc1)c1ncnc2c1ncn2C`: the growth was 105%.

`CCCC[P+](c1ccccc1)(c1ccccc1)c1ccccc1`: the growth is 16.3%.

Take `COc1cc(-c2nc3ccccc3o2)cc(CN2CCN(c3ccccc3)CC2)c1O`: the growth was 71.3%.

`C#Cc1cccc(NC(=O)C2CCCCN2C(=O)CCl)c1` (stereo not given): the growth is -31.6% [8.25 µM] (active).

With `CC(C)(O)CCl`, the growth is 120%.

Turning to `COc1cc(-c2nn(-c3cccc(NC(=O)CCN4CCN(c5ccccc5)CC4)c3)cc2-c2ccncc2)ccc1Cl`, the growth is 13%.

Turning to `COc1cc(C2CC(=O)c3ccccc3N2)cc(OC)c1OC` (stereo not given), the growth is 98.8%.

With `COc1ccc(OC)c(/C=C/c2nnc(Nc3ccccc3)o2)c1`, the growth was 75.7%.

On to `O=C(O)c1cc(C(F)(F)F)cc(C(F)(F)F)c1`, for which the growth is 88.2%.

Take `N#Cc1cccc(C2C3=C(COC3=O)N(CCO)c3cc4c(cc32)OCO4)c1` (stereo not given): the growth was -32.1% (active).

As for `CN(C)Cc1ccc(C(=O)Nc2ccc3ncnc(Nc4ccc(Oc5cccc(F)c5)c(Cl)c4)c3c2)cc1`, the growth was -41.7% (active).

Turning to `COc1ccc(C(=O)C2CC2c2ccc(Cl)cc2)cc1` (stereo not given), the growth is 14.1%.

As for `CCN1CCN(Cc2ccc(NC(=O)c3nc4ccc5[nH]ncc5c4c4c3CCCC4)cc2C(F)(F)F)CC1`, the growth was -59% (active).

Turning to `COc1cc(OC)c(C(=O)C(CN(C)C)CN(C)C)cc1OC`, the growth is -63.5% (active).

Take `Cc1cc(N(CCCNc2ccnc3cc(Cl)ccc23)Cc2ccc3c(c2)OCO3)nc(N2CCCCC2)n1`: the growth is -68.4% (active).

`O=C(Cc1ccc2c(c1)OCCO2)Nc1nc2ccc(F)cc2s1`: the growth was 99.6%.

`CCOC(=O)c1c2c(c(C)n1Cc1ccc(OC)cc1)-c1oncc1CC2`: the growth is 91.9%.

As to `CC(O)CN(CC(C)O)c1ccc2c(c1)Cc1cc([N+](=O)[O-])ccc1-2` (stereo not given), the growth is 74.5%.

With `COc1ccc(O)c(-c2cc(-c3ccc(Cl)cc3)c(C#N)c(=O)[nH]2)c1`, the growth was 65.2%.

Consider `Clc1ccc(-c2cn3ccsc3n2)c(Cl)c1Cl`, for which the growth is 85.7%.

On to `O=CN1N=C(c2ccc(Nc3ccnc4cc(Cl)ccc34)cc2)CC1c1ccccc1` (stereo not given), for which the growth was -25.8% (active).

As to `CCN(CC)CCOc1ccc(C(=O)/C=C\c2ccc(Cl)cc2Cl)cc1`, the growth is -29.2% (active).

As for `CC(C)N(C(=O)c1ccccc1)C(C)C`, the growth was 100%.

For the compound `CCCS(=O)(=O)Nc1ccc(F)c(C(=O)c2c[nH]c3ncc(-c4ccc(OCCCC5CCCCN5)nc4)cc23)c1F` (stereo not given), the growth is 97.4%.

As for `O=C1Nc2ccccc2C12C=C(c1ccccc1)Nc1c2c(-c2ccccc2)nn1-c1ccccc1` (stereo not given), the growth is 5.77% (active).

`O=C(/C=C/c1ccc(F)cc1)Nc1ncc(Cc2ccc(F)cc2)s1`: the growth was -26.6% (active).

Consider `Cc1c(C)c2c(c(C)c1OC(=O)CCC(=O)[O-])CCC(C)(CCCCCCCCCCC[P+](c1ccccc1)(c1ccccc1)c1ccccc1)O2` (stereo not given), for which the growth is -35.2% (active).

For the compound `CCN(CC)CCN1C(=O)c2cccc3c(-c4ccc5c(c4)ncn5C4CCCCC4)ccc(c23)C1=O`, the growth is -15.2% (active).

As to `Cc1ccc2cc3c(N)c4c(C)ccc(C)c4nc3nc2c1`, the growth is 12.6%.

Take `O=C(O)c1ccc(-n2c(=O)c3ccccc3c3ccccc3c2=O)cc1`: the growth was 83.7%.

Regarding `COc1ccc(/C=C2/CN(C(=O)c3ccccc3F)C/C(=C\c3ccc(OC)cc3)C2=O)cc1`, the growth was 51.4%.

Take `CCC(=O)c1cc([N+](=O)[O-])c(Br)s1`: the growth is 34%.

On to `OC(COCc1ccccc1)COCc1ccccc1`, for which the growth is 91.8%.

Turning to `COc1ccc2c(c1)OC(N)=C(C#N)C2c1ccc(F)c(F)c1` (stereo not given), the growth was -18.4% (active).

With `CC(C)=CCc1cc2c(cc1O)C1=C(C(=O)C3=C(C1=O)S(=O)(=O)CCN3)C(C=C(C)C)O2` (stereo not given), the growth was -36% (active).

On to `COC(=O)c1ccc2c(c1)n(Cc1ccc3ccccc3c1)c[n+]2Cc1ccc2ccccc2c1`, for which the growth is -18.8% (active).

Regarding `COC(=O)/C(CCC=C(C)C)=C1\[C@@H](OC(C)=O)C[C@@]2(C)[C@H]1CC(=O)[C@H]1[C@@]3(C)CCC(N4CCCC4)[C@@H](C)[C@@H]3CC[C@@]12C` (stereo not given in full), the growth was -51.4% (active).
